Test results as given in PubChem BioAssay (EPA / NIEHS).
The source made the active and inactive calls. How the source made its calls: active means hit-call score of the fitted dose curve at least 0.9, where 1 is the maximum; inactive means score below 0.9.

Key:
[1] = ATG_DR4_LXR_CIS: Attagene CIS-FACTORIAL HepG2 Assay for human Liver X Receptor (LXR), DR4 submotif (AID 2282929); details: HepG2 Attagene DR4 cis-reporter, mRNA transcription; AC50: actives raise or lower the signal unless noted; outcome: actives raise or lower the signal unless noted
Method in brief: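 Transiently transfected HepG2 liver cells; cis-regulated reporters; 24 h dosing. RT-PCR plus CE read-out of reporter mRNA. DMSO baseline, bidirectional curve fitting.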

[2] = biological target: Aryl hydrocarbon receptor (Homo sapiens) (UniProt P35869); assay: ATG_Ahr_CIS: Attagene CIS-FACTORIAL HepG2 Assay for human Aryl Hydrocarbon Receptor (Ahr) (AID 2282930); details: HepG2 AhR cis-factorial reporter transcription; actives raise or lower the signal
Method in brief: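 Endogenous factor activity is tracked through cis-promoter reporter units transfected into HepG2 cells. Transcript levels at 24 h are read by fluorescent RT-PCR and capillary electrophoresis, with activity in either direction scored relative to DMSO.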

[3] = ATG_AP_1_CIS: Attagene CIS-FACTORIAL HepG2 Assay for human Activator Protein 1 (AP-1) (AID 2282931); details: HepG2 Attagene cis-factorial AP-1 reporter mRNA; actives raise or lower the signal
Method in brief: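 We transfected HepG2 cells transiently with a set of cis-regulated reporter transcription units, dosed them for 24 h, and quantified reporter mRNA via RT-PCR and capillary electrophoresis, scoring gain or loss of signal relative to DMSO.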

[4] = ATG_AP_2_CIS: Attagene CIS-FACTORIAL HepG2 Assay for human Activator Protein 2 (AP-2) (AID 2282932); details: HepG2 AP-2 cis-reporter, Attagene transcription factor profiling; AC50: actives raise or lower the signal unless noted; outcome: actives raise or lower the signal unless noted
Method in brief: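 HepG2 cells transiently transfected with cis-element reporter units and exposed for 24 h. Reporter mRNA measured by RT-PCR, FAM labelling, HpaI digestion and capillary electrophoresis. Changes in either direction fitted relative to DMSO.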

[5] = ATG_BRE_CIS: Attagene CIS-FACTORIAL HepG2 Assay for human Bone Morphogenetic Protein (BMP) Response Element (BRE) (AID 2282933); details: HepG2 BMP response element reporter, Attagene transcription factor profiling; actives raise or lower the signal
Method in brief: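 HepG2 cells transiently transfected with multiplexed cis-element reporter units were dosed with chemical for 24 h. Reporter mRNA was measured by RT-PCR with fluorescent labelling, HpaI digestion and capillary electrophoresis; bidirectional fitting relative to DMSO.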

[6] = biological target: Retinoic acid receptor alpha (Homo sapiens) (UniProt P10276); assay: ATG_DR5_RAR_CIS: Attagene CIS-FACTORIAL HepG2 Assay for human Retinoic Acid Receptor Alpha (RARE), DR5 submotif (AID 2282934); details: HepG2 Attagene cis-factorial RARE DR5 reporter, mRNA; actives raise or lower the signal
Method in brief: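 After 24 h of chemical exposure, transiently transfected HepG2 cells were lysed for total RNA; the DR5-regulated reporter transcript was quantified via RT-PCR and capillary electrophoresis, with activity fitted bidirectionally against DMSO.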

[7] = biological target: Transcription factor E2F1 (Homo sapiens) (UniProt Q01094); assay: ATG_E2F_CIS: Attagene CIS-FACTORIAL HepG2 Assay for human E2F Transcription Factor 1 (AID 2282935); details: HepG2 Attagene cis-reporter, E2F reporter RNA transcripts; actives raise or lower the signal
Method in brief: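 Endogenous E2F1 activity read through cis-promoter reporter units transfected into HepG2. After 24 h compound treatment, reporter mRNA measured by RT-PCR, HpaI digestion and capillary electrophoresis. Bidirectional fit versus DMSO.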

[8] = ATG_E_Box_CIS: Attagene CIS-FACTORIAL HepG2 Assay for human Enhancer Box (E-box) (AID 2282936); details: HepG2 E-box cis-reporter transcription, actives raise or lower the signal
Method in brief: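 HepG2 cells transiently transfected with multiplexed cis-element reporter units, dosed 24 h; reporter mRNA quantified by RT-PCR, 6-FAM labelling, HpaI digestion and capillary electrophoresis. E-box (USF1) signal fitted bidirectionally vs DMSO.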

[9] = ATG_M_61_CIS: Attagene CIS-FACTORIAL HepG2 Assay for M61 Transcription Factor (Internal Marker) (AID 2282937); details: HepG2 Attagene CIS-FACTORIAL M61 internal marker reporter; actives raise or lower the signal
Method in brief: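 Multiplexed reporter mRNA assay, HepG2 human hepatoma cells, 24 h treatment. Signal: FAM-labelled, HpaI-digested RT-PCR fragments by CE. Fit: bidirectional, baseline DMSO.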

[10] = ATG_EGR_CIS: Attagene CIS-FACTORIAL HepG2 Assay for human Early Growth Response 1 (EGR1) (AID 2282938); details: HepG2 Attagene CIS-FACTORIAL EGR reporter mRNA; actives raise or lower the signal
Method in brief: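 Multiplexed cis-reporter system in human hepatoma HepG2 cells, transiently transfected. Cells are dosed for 24 h; reporter transcripts are amplified, fluorescently tagged and sized by capillary electrophoresis, with DMSO as negative control.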

[11] = ATG_M_19_CIS: Attagene CIS-FACTORIAL HepG2 Assay for M19 Transcription Factor (Internal Marker) (AID 2282939); details: HepG2 Attagene CIS-FACTORIAL M19 internal marker reporter; actives raise or lower the signal
Method in brief: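 HepG2 cells transiently transfected with cis-regulated multiple reporter transcription units were dosed for 24 h; reporter mRNA was quantified by RT-PCR, 6-FAM primer-extension labelling, HpaI digestion and capillary electrophoresis, with bidirectional fitting against DMSO baseline.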

[12] = ATG_ERE_CIS: Attagene CIS-FACTORIAL HepG2 Assay for Estrogen Response Element (ERE) (AID 2282940); details: HepG2 ERE cis-reporter, Attagene RNA transcript; actives raise or lower the signal
Method in brief: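 HepG2 cells transiently transfected with cis-promoter-driven multiplexed reporter transcription units report endogenous TF activity. After 24 h compound exposure, reporter mRNA is quantified by RT-PCR with capillary electrophoresis fluorescence; bidirectional fitting versus DMSO baseline.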

[13] = ATG_Ets_CIS: Attagene CIS-FACTORIAL HepG2 Assay for human Erythroblast Transformation Specific (ETS) (AID 2282941); details: HepG2 ETS cis-reporter transcription; AC50: actives raise or lower the signal unless noted; outcome: actives raise or lower the signal unless noted
Method in brief: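 Steps: transfect HepG2 with multiple reporter units; treat compound 24 h; isolate RNA, DNase-treat, reverse-transcribe; PCR-amplify, label with 6-FAM, digest with HpaI; separate by capillary electrophoresis. Activity fitted both directions versus DMSO.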

[14] = ATG_FoxO_CIS: Attagene CIS-FACTORIAL HepG2 Assay for human Forkhead box O (FoxO) (AID 2282943); details: HepG2 Attagene cis-reporter, FoxO element, mRNA; actives raise or lower the signal
Method in brief: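 Transfected HepG2 reporter cells exposed to test chemical for 24 h; reporter RNA measured by reverse transcription, PCR and fluorescent capillary electrophoresis; curves fitted for increases and decreases against DMSO.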

[15] = ATG_GATA_CIS: Attagene CIS-FACTORIAL HepG2 Assay for human GATA Binding Protein (AID 2282944); details: HepG2 GATA cis-element reporter, Attagene multiplex mRNA; actives raise or lower the signal
Method in brief: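 HepG2 cells transiently transfected with multiplexed cis-element reporter units reflecting endogenous transcription factor activity; reporter mRNA measured after 24 h dosing by RT-PCR, 6-FAM labeling, HpaI digestion and capillary electrophoresis. Bidirectional fitting versus DMSO baseline.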

[16] = ATG_GLI_CIS: Attagene CIS-FACTORIAL HepG2 Assay for human Zinc Finger Protein GLI1 (AID 2282945); details: HepG2, Attagene cis-factorial reporter mRNA, GLI element; actives raise or lower the signal
Method in brief: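 Transiently transfected HepG2 cells report endogenous transcription factor activity via cis-element-driven reporter units. After 24 h compound exposure, reporter mRNA was measured by RT-PCR with capillary electrophoresis; bidirectional fitting against DMSO baseline.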

[17] = biological target: Bile acid receptor (Homo sapiens) (UniProt Q96RI1); assay: ATG_IR1_CIS: Attagene CIS-FACTORIAL HepG2 Assay for human Nuclear Receptor Subfamily 1 Group H Member 4 (NR1H4), IR1 submotif (AID 2282946); details: IR1 reporter transcription, actives raise or lower the signal
Method in brief: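 HepG2 cells transiently transfected with multiple cis-promoter-driven reporter units to measure endogenous transcription factor activity; 24 h exposure. Reporter mRNA read by RT-PCR, FAM labelling, HpaI digestion and capillary electrophoresis. Bidirectional fit versus DMSO.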

[18] = ATG_GRE_CIS: Attagene CIS-FACTORIAL HepG2 Assay for human Glucocorticoid Response Elements (GRE) (AID 2282947); details: HepG2 GRE cis-reporter, Attagene multiplex mRNA; AC50: actives raise or lower the signal unless noted; outcome: actives raise or lower the signal unless noted
Method in brief: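 Transiently transfected HepG2 cells carrying GRE cis-reporter units (endogenous TF activity) dosed 24 h; reporter mRNA quantified by RT-PCR, 6-FAM labelling, HpaI digestion and capillary electrophoresis. Bidirectional fit versus DMSO baseline.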

[19] = ATG_ISRE_CIS: Attagene CIS-FACTORIAL HepG2 Assay for human Interferon Regulatory Factor 1 (IRF1) binding to an Interferon-Stimulated Response Element (ISRE) (AID 2282948); details: HepG2 ISRE cis-reporter (Attagene), mRNA transcription readout; actives raise or lower the signal
Method in brief: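 Transfected HepG2 (multiple reporter transcription units, cis elements) dosed 24 h. RNA → oligo(dT) RT → PCR → 6-FAM primer extension → HpaI → CE. DMSO = negative control/baseline.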

[20] = biological target: Hepatocyte nuclear factor 3-beta (Homo sapiens) (UniProt Q9Y261); assay: ATG_FoxA2_CIS: Attagene CIS-FACTORIAL HepG2 Assay for human Forkhead box A2 (FOXA2) (AID 2282942); details: HepG2 cis-reporter transcription factor activity, 24 h; actives raise or lower the signal
Method in brief: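 Multiplexed cis-element reporter assay in transiently transfected HepG2. Twenty-four hours post-dosing, RNA was reverse-transcribed, amplified, FAM-labelled, HpaI-digested and separated by CE. Activity gain or loss relative to DMSO.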

Transcription factor E2F1 (Homo sapiens), sequence (Q01094 whole entry, looked up): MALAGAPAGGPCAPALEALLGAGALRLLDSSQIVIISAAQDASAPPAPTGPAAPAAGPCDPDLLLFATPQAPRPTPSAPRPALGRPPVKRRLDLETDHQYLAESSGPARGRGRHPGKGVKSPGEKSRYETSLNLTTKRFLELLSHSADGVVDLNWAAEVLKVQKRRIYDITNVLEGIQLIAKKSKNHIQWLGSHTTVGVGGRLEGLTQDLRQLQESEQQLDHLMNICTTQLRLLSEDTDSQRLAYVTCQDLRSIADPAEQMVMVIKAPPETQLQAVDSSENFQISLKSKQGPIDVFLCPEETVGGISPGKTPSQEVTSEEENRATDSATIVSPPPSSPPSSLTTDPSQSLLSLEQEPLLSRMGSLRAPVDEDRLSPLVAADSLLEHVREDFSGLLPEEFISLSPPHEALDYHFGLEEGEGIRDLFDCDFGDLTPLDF
Hepatocyte nuclear factor 3-beta (Homo sapiens), sequence (Q9Y261 whole entry, looked up): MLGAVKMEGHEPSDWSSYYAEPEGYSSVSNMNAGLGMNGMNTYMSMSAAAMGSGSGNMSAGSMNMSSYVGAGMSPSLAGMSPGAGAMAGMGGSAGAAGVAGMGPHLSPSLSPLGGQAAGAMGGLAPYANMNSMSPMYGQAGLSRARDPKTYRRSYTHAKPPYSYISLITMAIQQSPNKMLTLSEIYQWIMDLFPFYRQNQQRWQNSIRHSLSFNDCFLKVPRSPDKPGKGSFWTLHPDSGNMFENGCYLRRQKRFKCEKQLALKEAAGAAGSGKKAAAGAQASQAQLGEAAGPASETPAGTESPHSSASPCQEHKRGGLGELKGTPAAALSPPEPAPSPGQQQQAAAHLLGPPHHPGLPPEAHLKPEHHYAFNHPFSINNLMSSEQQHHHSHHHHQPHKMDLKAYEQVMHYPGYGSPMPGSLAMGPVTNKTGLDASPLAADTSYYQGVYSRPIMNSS
Bile acid receptor (Homo sapiens), sequence (Q96RI1 whole entry, looked up): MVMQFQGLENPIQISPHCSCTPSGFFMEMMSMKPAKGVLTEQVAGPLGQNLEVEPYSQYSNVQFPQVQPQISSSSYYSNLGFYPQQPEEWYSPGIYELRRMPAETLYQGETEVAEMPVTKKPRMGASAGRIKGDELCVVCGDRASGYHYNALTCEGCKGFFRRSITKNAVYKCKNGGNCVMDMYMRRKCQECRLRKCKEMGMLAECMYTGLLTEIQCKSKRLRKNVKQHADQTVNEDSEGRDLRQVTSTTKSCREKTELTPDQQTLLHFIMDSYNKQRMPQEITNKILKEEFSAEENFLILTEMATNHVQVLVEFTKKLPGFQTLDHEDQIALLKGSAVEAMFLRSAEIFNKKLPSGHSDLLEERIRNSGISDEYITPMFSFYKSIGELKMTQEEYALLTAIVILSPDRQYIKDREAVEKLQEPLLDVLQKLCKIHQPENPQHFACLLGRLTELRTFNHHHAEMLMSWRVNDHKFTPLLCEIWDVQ
Retinoic acid receptor alpha (Homo sapiens), sequence (P10276 whole entry, looked up): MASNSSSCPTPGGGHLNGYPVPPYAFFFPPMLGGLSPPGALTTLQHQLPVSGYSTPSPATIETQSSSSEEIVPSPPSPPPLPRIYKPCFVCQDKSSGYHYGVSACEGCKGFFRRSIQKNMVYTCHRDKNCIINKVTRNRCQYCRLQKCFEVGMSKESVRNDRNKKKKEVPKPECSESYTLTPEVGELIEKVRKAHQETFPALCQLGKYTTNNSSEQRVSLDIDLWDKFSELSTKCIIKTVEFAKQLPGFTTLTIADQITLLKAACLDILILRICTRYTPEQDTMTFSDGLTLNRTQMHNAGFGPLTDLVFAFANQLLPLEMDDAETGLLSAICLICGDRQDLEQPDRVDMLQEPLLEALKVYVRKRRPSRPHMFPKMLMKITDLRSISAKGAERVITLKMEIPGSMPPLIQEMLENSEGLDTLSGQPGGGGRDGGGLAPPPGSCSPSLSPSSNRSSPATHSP
Aryl hydrocarbon receptor (Homo sapiens), sequence (P35869 whole entry, looked up): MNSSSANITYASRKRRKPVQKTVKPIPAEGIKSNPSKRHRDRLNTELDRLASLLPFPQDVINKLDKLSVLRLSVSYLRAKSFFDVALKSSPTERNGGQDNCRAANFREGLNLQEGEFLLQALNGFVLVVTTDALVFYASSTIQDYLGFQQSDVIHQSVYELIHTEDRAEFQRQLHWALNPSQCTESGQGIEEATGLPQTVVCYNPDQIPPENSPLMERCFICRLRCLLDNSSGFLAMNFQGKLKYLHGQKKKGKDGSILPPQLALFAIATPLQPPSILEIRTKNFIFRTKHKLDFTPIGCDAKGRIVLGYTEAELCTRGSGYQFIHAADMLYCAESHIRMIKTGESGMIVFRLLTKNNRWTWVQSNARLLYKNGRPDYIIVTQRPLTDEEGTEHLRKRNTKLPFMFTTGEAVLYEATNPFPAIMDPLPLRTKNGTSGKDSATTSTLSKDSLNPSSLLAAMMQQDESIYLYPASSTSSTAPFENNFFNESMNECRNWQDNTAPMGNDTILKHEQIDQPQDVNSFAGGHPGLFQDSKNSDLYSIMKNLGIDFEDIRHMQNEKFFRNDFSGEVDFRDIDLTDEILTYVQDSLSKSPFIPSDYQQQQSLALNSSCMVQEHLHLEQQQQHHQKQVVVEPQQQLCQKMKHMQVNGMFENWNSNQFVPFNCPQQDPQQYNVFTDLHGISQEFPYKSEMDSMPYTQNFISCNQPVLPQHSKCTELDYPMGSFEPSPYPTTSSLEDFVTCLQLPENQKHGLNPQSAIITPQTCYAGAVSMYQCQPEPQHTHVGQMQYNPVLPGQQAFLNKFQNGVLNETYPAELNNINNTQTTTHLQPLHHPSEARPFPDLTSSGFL

SMILES: Clc1ccc2c(Cl)ccnc2c1
- outcome [1]: inactive
- AC50 [2]: 19.8 µM (active)
- outcome [3]: inactive
- outcome [4]: inactive
- AC50 [5]: 65.6 µM (active)
- outcome [6]: inactive
- outcome [7]: inactive
- outcome [8]: inactive
- outcome [9]: inactive
- outcome [10]: inactive
- outcome [11]: inactive
- outcome [12]: inactive
- outcome [13]: inactive
- outcome [14]: inactive
- outcome [15]: inactive
- outcome [16]: inactive
- outcome [17]: inactive
- outcome [18]: inactive
- outcome [19]: inactive

SMILES: Cc1ccc(S(=O)(=O)O)cc1
- outcome [1]: inactive
- outcome [2]: inactive
- outcome [3]: inactive
- outcome [4]: inactive
- outcome [5]: inactive
- outcome [6]: inactive
- outcome [7]: inactive
- outcome [8]: inactive
- outcome [9]: inactive
- outcome [10]: inactive
- outcome [11]: inactive
- outcome [13]: inactive
- outcome [20]: inactive
- outcome [14]: inactive
- outcome [15]: inactive
- outcome [16]: inactive
- outcome [19]: inactive

SMILES: COc1cc([N+](=O)[O-])ccc1N
- outcome [1]: inactive
- outcome [2]: inactive
- outcome [3]: inactive
- outcome [4]: inactive
- outcome [5]: inactive
- outcome [6]: inactive
- outcome [7]: inactive
- outcome [8]: inactive
- outcome [9]: inactive
- outcome [10]: inactive
- outcome [11]: inactive
- outcome [12]: inactive
- outcome [13]: inactive
- outcome [14]: inactive
- outcome [15]: inactive
- outcome [16]: inactive
- outcome [17]: inactive
- outcome [18]: inactive
- outcome [19]: inactive

SMILES: Brc1ccc(Oc2ccc(Br)cc2Br)cc1
- outcome [1]: inactive
- outcome [2]: inactive
- outcome [3]: inactive
- outcome [4]: inactive
- outcome [5]: inactive
- outcome [6]: inactive
- outcome [7]: inactive
- outcome [8]: inactive
- outcome [9]: inactive
- outcome [10]: inactive
- outcome [11]: inactive
- outcome [12]: inactive
- outcome [13]: inactive
- outcome [20]: inactive
- outcome [14]: inactive
- outcome [15]: inactive
- outcome [16]: inactive
- outcome [17]: inactive
- outcome [19]: inactive

SMILES: O=C(O)C(=O)O
- outcome [1]: inactive
- outcome [2]: inactive
- outcome [3]: inactive
- outcome [4]: inactive
- outcome [5]: inactive
- outcome [6]: inactive
- outcome [7]: inactive
- outcome [8]: inactive
- outcome [9]: inactive
- outcome [10]: inactive
- outcome [11]: inactive
- outcome [13]: inactive
- outcome [20]: inactive
- outcome [14]: inactive
- outcome [15]: inactive
- outcome [16]: inactive
- outcome [18]: inactive
- outcome [19]: inactive

SMILES: O=S(=O)(O)c1ccccc1
- outcome [1]: inactive
- outcome [2]: inactive
- outcome [3]: inactive
- outcome [4]: inactive
- outcome [5]: inactive
- outcome [6]: inactive
- outcome [7]: inactive
- outcome [8]: inactive
- outcome [9]: inactive
- outcome [10]: inactive
- outcome [11]: inactive
- outcome [13]: inactive
- outcome [20]: inactive
- outcome [14]: inactive
- outcome [15]: inactive
- outcome [16]: inactive
- outcome [17]: inactive
- outcome [18]: inactive
- outcome [19]: inactive

SMILES: Brc1cc(Br)c(Oc2c(Br)cc(Br)c(Br)c2Br)cc1Br
- outcome [1]: inactive
- outcome [2]: inactive
- outcome [3]: inactive
- outcome [4]: inactive
- outcome [5]: inactive
- outcome [6]: inactive
- outcome [7]: inactive
- outcome [8]: inactive
- outcome [9]: inactive
- outcome [10]: inactive
- outcome [11]: inactive
- outcome [12]: inactive
- outcome [13]: inactive
- outcome [20]: inactive
- outcome [14]: inactive
- outcome [15]: inactive
- outcome [16]: inactive
- outcome [17]: inactive
- outcome [19]: inactive
